Here are results for 3 compounds from PubChem BioAssay AID1159580 (chemical genetic matrix, 2015).

Screen size: about 5,500 compounds; about 2,000 (36%) were called active. Inconclusive results (about 18%) are left out. The list shows a part of the results. Values without a mark were called inactive. Cut-off read from the data, not from the text of the source: active = normalized growth mostly below about 0.91 (no sharp cut-off); inconclusive = no clear call, values can overlap the other calls; inactive = mostly above about 0.92.

The assay is described as follows: chemical genetic growth profiling, strain panel (AID 1159580).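 Note: tested at 20 µM; growth read once vehicle control cultures reached saturation at 30 °C; 1 = growth at the plate median or of vehicle wells; lower values mean less growth of the strain.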 The following applies: S. cerevisiae deletion strains, growth OD.
The mark [1] stands for this setting: locus YAL013W, strain DEP1, stronger effect = lower value.
Where [2] appears, read: locus YAL040C, strain CLN3, stronger effect = lower value.
The mark [3] stands for this setting: locus YCL061C, strain MRC1 (second series), stronger effect = lower value.
The mark [4] stands for this setting: locus YDR363W, strain ESC2, stronger effect = lower value.
The mark [5] stands for this setting: locus YER002W, strain NOP16, stronger effect = lower value.
Setting [6] is: locus YGR229C, strain SMI1, stronger effect = lower value.
The mark [7] stands for this setting: locus YNL175C, strain NOP13, stronger effect = lower value.
Setting [8] is: locus YNL197C, strain WHI3, stronger effect = lower value.
[9] abbreviates: locus YNL224C, strain SQS1, stronger effect = lower value.
The mark [10] stands for this setting: locus YOR083W, strain WHI5 (second series), stronger effect = lower value.
The mark [11] stands for this setting: locus YGR078C, strain PAC10, stronger effect = lower value.
Where [12] appears, read: locus YMR307W, strain GAS1, stronger effect = lower value.
[13] abbreviates: locus YPL055C, strain LGE1, stronger effect = lower value.
[14] abbreviates: locus YPL241C, strain CIN2, stronger effect = lower value.

Turning to `Nc1nc2[nH]c(=O)cnc2c(=O)[nH]1`, the normalized growth is 0.996 under setting [1]; 1.06 under setting [2]; 0.994 under setting [3]; 0.985 under setting [4]; 0.949 under setting [5]; 1.01 under setting [6]. Further, the normalized growth (locus YMR263W, strain SAP30, stronger effect = lower value) was 0.99; the normalized growth under setting [7] was 0.983; the normalized growth under setting [8] is 0.977; the normalized growth under setting [9] was 0.987; the normalized growth (locus YNL322C, strain KRE1, stronger effect = lower value) is 1.01; the normalized growth under setting [10] was 0.988.
As to `CCCCCCCCCCCCC/C=C/[C@@H](O)[C@@H](N)CO`, the normalized growth under setting [1] was 0.877 (active); the normalized growth under setting [2] is 0.984; the normalized growth under setting [3] was 0.925 (active); the normalized growth (locus YDR150W, strain NUM1, stronger effect = lower value) is 0.848 (active); the normalized growth under setting [4] was 0.929; the normalized growth under setting [5] was 1.02. Also, the normalized growth runs as follows: under setting [11], 1.01; under setting [6], 0.172 (active); (locus YJR075W, strain HOC1, stronger effect = lower value) 0.644 (active); under setting [12], 1.02; (locus YNL153C, strain GIM3, stronger effect = lower value) 0.844; under setting [7], 1.19 [resistant] (active). Moreover, the normalized growth is 1.1 under setting [8]; 1.06 under setting [9]; 1.11 under setting [10]; 0.757 (active) under setting [13]; 0.926 (active) under setting [14].
Regarding `CCCCCCCCCCCCCCC[C@H](O)[C@H](N)CO`, the normalized growth is 0.976 under setting [1]; 1.05 under setting [2]; 0.987 under setting [3]; 0.99 under setting [4]; 1.03 under setting [5]; 1.01 under setting [11]. Further, the normalized growth reads like this: under setting [12], 1.01; (locus YNL128W, strain TEP1, stronger effect = lower value) 0.222 (active); under setting [7], 0.643 (active); under setting [8], 1.12 [resistant] (active); under setting [9], 0.928; under setting [10], 0.811 (active). Also, the normalized growth runs as follows: under setting [13], 1.02; under setting [14], 0.998.
